The campaign covered roughly 2,500 compounds. About 1,100 (44%) were called active.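 The calls were made as follows: active = inhibition above 50% at 4 µM in the single-point screen; inactive = inhibition of 50% or less.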 So high a share suggests a set chosen from earlier hits. The list shows a part of the results.

This assay is described as follows: TNF-a-driven NF-kB reporter inhibitors, primary screen, selectivity assay for NOD1/NOD2 signaling inhibitor project, cell-based, HEK293T NF-kB-Luc, luminescence (AID 1852). Conditions: TNF-a induced, 14 h, at 4 µM, active compounds read high.
For `CCOC(=O)C1CCN(c2ncnc3c2cnn3-c2ccc(Cl)cc2)CC1`, the inhibition was 36.4% (inactive).
For `COc1ccc(NS(=O)(=O)c2ccc3c(c2)NC(=O)C(C)S3)cc1` (centres undefined) the value was 9.8% (inactive).
For `COc1cc(NS(=O)(=O)c2ccc3ccccc3c2)c2ncccc2c1` the value was 55.6% (active); for `O=C(/C(=C/c1ccc(Cl)cc1)c1nc2ccccc2[nH]1)c1ccccc1`, 107% (active); for `COc1ccc(/C=C/C(=O)C2CC2)cc1Cn1nc(C)c([N+](=O)[O-])c1C`, 36.6% (inactive).
As to `O=[N+]([O-])c1ccc(O)c(/C=N/Nc2nc3ccccc3[nH]2)c1`, the inhibition was 67.8% (active).
For `COc1cc(C)c(Br)cc1S(=O)(=O)NCc1ccncc1` the value was 30.4% (inactive).
For `O=C(O)c1c(NC(=O)c2cccc3ccccc23)sc2c1CCC2` the value was 53.9% (active).
As for `COc1ccc(OC)c(S(=O)(=O)Nc2ccc(O)c3ccccc23)c1`, the inhibition is 62.6% (active).
For `COc1ccc2ncn(-c3ccccc3)c2c1` the value was 53.8% (active).
To `Cn1c(N2CCN(c3ccccn3)CC2)nc2c1c(=O)n(Cc1ccc(Cl)cc1)c(=O)n2C` belongs 17.7% (inactive).
In the case of `Fc1cc(F)c2nc(Nc3nc4c(F)cccc4s3)sc2c1`, the inhibition is -17.5% (inactive).
For `COc1ccc(N2CCN(S(=O)(=O)c3ccc4c(c3)NC(=O)C(C)S4)CC2)cc1` (centres undefined) the value was 23.6% (inactive); for `CCOC(=O)c1cc(C(=O)Nc2ccc(S(=O)(=O)Nc3ccc(OC)cc3)cc2)nn1C`, 18.6% (inactive).
To `CCC(C)(C)c1ccc(OCCCC[n+]2cccc(C)c2)c(C(C)(C)CC)c1` belongs 41.5% (inactive); to `CCN1/C(=C\c2ccc3ccccc3[n+]2CC)Sc2cc(C)ccc21`, 55.6% (active); to `Cc1cccc(-n2c(SCC(=O)N3CCC(C(=O)O)CC3)nc3ccccc3c2=O)c1C`, 74.3% (active).
For `O=C(NC1CCCCC1)C(c1cccnc1)N(C(=O)CCl)c1ccc(F)cc1` (centres undefined) the value was 69.8% (active).
Regarding `CCc1cc(C(=O)NC2CCCc3c2cnn3-c2cccc(C)c2C)n(C)n1` (centres undefined), the inhibition is 59.1% (active).
For `COc1cccc(OCCn2cc(C(C)=O)c3ccccc32)c1` the value was 26.8% (inactive); for `COc1ccc(C(C(=O)NC2CCCCC2)N(C(=O)CCl)c2cccc(Cl)c2)cc1` (centres undefined), 60.8% (active); for `CCOC(=O)N1CCN(C(=O)c2ccc([N+](=O)[O-])cc2Cl)CC1`, 43% (inactive).
To `COc1ccc(CC2(CO)CCN(CC3=Cc4cc(Cl)ccc4OC3)CC2)cc1` belongs 44% (inactive); to `Cc1csc2c(N3CCN(C(=S)Nc4ccc(C(F)(F)F)cc4)CC3)ncnc12`, 78.5% (active); to `Cc1cccc(NC(=O)/C=C/c2ccc([N+](=O)[O-])s2)c1`, 57.7% (active).
To `CN(c1ccc(C(=O)Nc2ccccc2C(=O)N2CCOCC2)cc1)S(C)(=O)=O` belongs 16.2% (inactive); to `O=C(c1ccc(S(=O)(=O)c2ccccc2Cl)c([N+](=O)[O-])c1)N1CCCCCC1`, 26.2% (inactive); to `COc1ccc(CCNc2ncnc3c2oc2ccccc23)cc1OC`, 54.8% (active).
For the compound `CCOc1ccc(-n2c(C)c(C(C)=O)c3cc(OC(C)=O)ccc32)cc1`, the inhibition was 78.7% (active).
To `Cc1cccc(-n2ncc3c2CCCC3NC(=O)C2(C(N)=O)CC2)c1C` (centres undefined) belongs 29.3% (inactive); to `COCCCn1c(=O)c2sccc2n(Cc2cccc(C)c2)c1=O`, 29.7% (inactive).
Turning to `O=S(=O)(Nc1nc2ccccc2nc1Cl)c1ccc(Br)cc1`, the inhibition is 20.8% (inactive).
For `Cc1ccccc1C(=O)Nc1ccc(-c2nc3ccc(C(=O)c4ccccc4)cc3[nH]2)cc1` the value was 38.3% (inactive); for `O=C(Nc1ccc(Cl)c(S(=O)(=O)N2CCOCC2)c1)c1ccc(OCC2CCCO2)cc1` (centres undefined), 94.7% (active); for `COc1ccc(-n2c(Cc3cccn3C)nnc2SCC(=O)Nc2cccc(Cl)c2)cc1`, 14.7% (inactive).
To `c1cnc(N2CCN(c3ccc4ccccc4n3)CC2)nc1` belongs -118% (inactive).
To `Cc1c(N=C2C=CC(=O)c3ccccc32)c(=O)n(-c2ccccc2)n1C` belongs 76.4% (active); to `C/C(Cl)=C/Cn1c(SC(C)C)nc2c1c(=O)[nH]c(=O)n2C`, -13.9% (inactive); to `O=C(CNC(=O)c1cccc(Br)c1)N/N=C/c1cc(Br)cc(Br)c1O`, 11.3% (inactive).
`O=C(O)C(Cc1ccccc1)N1C(=O)/C(=C/c2cccc3ccccc23)SC1=S` (centres undefined): the inhibition was 31.7% (inactive).
For `O=C(Nc1nc(-c2ccccn2)cs1)Nc1ccc(F)cc1F` the value was 82.1% (active); for `Cc1nc2c(-c3ccc(Cl)cc3)cnn2c(N)c1-c1ccc(F)cc1`, -246% (inactive); for `Cc1ccc2c(c1)N(C)/C(=C/c1cccc[n+]1C)S2`, 24.9% (inactive).
On to `COc1ccc(Oc2ccccc2/C=N/O)cc1`, for which the inhibition is 81.6% (active).
To `Cn1cccc1Cc1nnc(SCC(=O)Nc2cccc(Cl)c2)n1-c1ccc(F)cc1` belongs 11.5% (inactive); to `COc1ccc(C(=O)N/N=C(\C)c2ccccn2)cc1OC`, 106% (active).
For `COc1cc2ncnc(NCc3ccc(C)cc3)c2cc1OC` the value was 0.3% (inactive); for `COc1cccc(C(=O)c2sc(NC(C)C)nc2N)c1`, 41.4% (inactive).
To `Nc1[nH]n2c(=O)cc(-c3ccccc3)nc2c1N=Nc1ccccc1` belongs 64.7% (active); to `CCOC(=O)c1ccc(NC(=O)c2ccc(C)c(S(=O)(=O)N3CCOCC3)c2)cc1`, 47.7% (inactive).
In the case of `Cc1ccc(CS(=O)(=O)c2ncc(Cl)c(C(=O)Nc3nnc(C(C)C)s3)n2)cc1`, the inhibition was 85.6% (active).
For `Cc1ccc(Nc2nc3nonc3[nH]c2=O)cc1Cl`, the inhibition was -23% (inactive).
To `O=C(Nc1ccc(N2CCN(C(=O)c3ccccc3F)CC2)cc1)c1cncc(Br)c1` belongs 72.9% (active); to `O=C(c1ccc2c(c1)N(Cc1ccccc1)C(=O)c1ccccc1S2)N1CCCC1`, 34.7% (inactive); to `Cn1c(/C=C/c2ccc(Cl)cc2)c([N+](=O)[O-])c(=O)n(C)c1=O`, 18.7% (inactive).
To `Cc1ccc(Nc2nnc(-c3ccncc3)s2)c(Br)c1` belongs 48% (inactive).
Regarding `COc1cccc(C(=O)Nc2ccc3nc(N4CCN(c5ncccn5)CC4)cc(C)c3c2)c1OC`, the inhibition is 101% (active).
Turning to `CCc1ccc(S(=O)(=O)Nc2ccc(O)c3ccccc23)cc1`, the inhibition was 36.3% (inactive).
As for `COc1cc(CNc2ccc3[nH]c(=O)[nH]c3c2)ccc1OCc1ccccc1Cl`, the inhibition was 31.1% (inactive).
Regarding `Cn1cccc1Cc1nnc(SCC(=O)Nc2cccc(F)c2)n1-c1ccc(F)cc1`, the inhibition was -4.7% (inactive).
For `Cn1c(Sc2ccc(Br)cc2)c(C=O)c2ccccc21` the value was 48.7% (inactive); for `O=C(Sc1cccc2cccnc12)c1ccccc1Br`, 105% (active); for `Cc1ccc(NC(=O)C2CCN(c3ncnc4c3nc3n4CCCCC3)CC2)cc1Cl`, 31.7% (inactive).
For `CC(C)c1noc2ncc(C(=O)c3cc(Cl)cc(Cl)c3O)cc12` the value was 60.1% (active).
As for `COc1ccc(N(CC(=O)Nc2cccc(N(C)S(C)(=O)=O)c2)S(=O)(=O)c2ccc(C)cc2)cc1`, the inhibition is 14.3% (inactive).
To `Cc1nnc(N2CCCC(C(=O)Nc3cc(F)ccc3F)C2)c2nn(-c3ccccc3)c(C)c12` (centres undefined) belongs 95.7% (active); to `COc1ccccc1-c1nnc(Sc2nc([N+](=O)[O-])nn2C)o1`, 54.9% (active).
On to `CCn1c(SCC(=O)N2CCC(C)CC2)nc2c(c1=O)SCC2`, for which the inhibition was 1.5% (inactive).
As to `CCN(CC)C(=O)c1oc2ccc(S(=O)(=O)N3CC(C)CC(C)C3)cc2c1C` (centres undefined), the inhibition was 31.2% (inactive).
For `O=C(NN=C1c2ccccc2-c2ccccc21)c1cccc(Br)c1`, the inhibition was 21.6% (inactive).
On to `COc1ccc(OCc2cc(C(=O)N3CCC(c4ccccc4)CC3)no2)c(Cl)c1`, for which the inhibition is -96.3% (inactive).
To `Brc1ccc2ncnc(NCc3cccnc3)c2c1` belongs 65.2% (active); to `O=C(CSc1n[nH]c(-c2ccccn2)n1)Nc1cccc(Cl)c1`, 81.4% (active); to `Cc1noc2ncnc(N3CCN(c4cccc(Cl)c4)CC3)c12`, 19% (inactive).
To `CC(C)(C)c1cc(NC(=O)CCl)n(-c2ccccc2)n1` belongs 52.2% (active); to `COc1ccc(-n2cnc3c(sc4nc(N5CCOCC5)c5c(c43)CCCC5)c2=O)cc1`, 46.4% (inactive).
For `O=C(c1ccc(S(=O)(=O)c2ccccc2Cl)c([N+](=O)[O-])c1)N1CCN(Cc2ccccc2)CC1` the value was 56.1% (active).
In the case of `CCCc1cc(NC(=O)CCl)n(-c2ccccc2)n1`, the inhibition is 40.2% (inactive).
To `CN(Cc1cccnc1)C(=O)c1cc(COc2ccc3ncccc3c2)on1` belongs 42.9% (inactive).
For `Cc1cccc(C2=NC(C(F)(F)F)(C(F)(F)F)c3c(n(-c4ccc(F)cc4)c(=O)[nH]c3=O)N2)c1` the value was -13.7% (inactive); for `Cc1ccc(-n2c(O)c(/C=C3/C(c4ccccc4)=Nc4ccccc43)c(=O)[nH]c2=O)cc1`, 28.1% (inactive); for `COc1ccc(Br)cc1/C=C/c1ccc2cccc(O)c2n1`, 52.6% (active).
On to `COC(=O)CSc1nnc(-c2sc3ccccc3c2Cl)o1`, for which the inhibition is 48.5% (inactive).
As for `O=C(NC1CCCCC1)c1sc(=S)n2c1[nH]c(=O)c1ccccc12`, the inhibition is 85.3% (active).
To `C=C1CC2C(CCC3(C)C2CCC3(O)C(C)=O)C2(C)CCC(=O)C=C12` (centres undefined) belongs 13.6% (inactive); to `OCCCNc1ncnc2scc(-c3ccc(Cl)cc3)c12`, 78.5% (active); to `COc1cccc(/C=C2/SC(=S)N(CCCC(=O)Nc3ccc(O)cc3)C2=O)c1`, 19.5% (inactive).
To `CCc1nc(N2CCN(C(=O)CCl)CC2)c2c3c(sc2n1)CC(C)CC3` (centres undefined) belongs 35.2% (inactive); to `COc1ccc(OC)c(Nc2c3ccccc3nc3ccccc23)c1`, 20.8% (inactive).
To `COc1cccc(CN(C)C(=O)CNC(=O)c2ccc(-c3ccccc3)cc2)c1OC` belongs 57% (active).
As for `CCc1ccc(-c2nc(CSCC(=O)N3CCN(c4ccccn4)CC3)c(C)o2)cc1`, the inhibition is 73.1% (active).
For the compound `COc1ccc(CN(C)Cc2nc(Cc3cccc(F)c3)no2)c2cccnc12`, the inhibition is 48.3% (inactive).
Take `COc1ccc(Nc2ncnc3ccc(Br)cc23)cc1OC`: the inhibition was 64.4% (active).
Regarding `COCCCNC(=O)c1sc2ncnc(N3CCc4ccccc4C3)c2c1C`, the inhibition is 44.9% (inactive).

For the origin of these results see PubChem BioAssay AID1852 (Sanford-Burnham Center for Chemical Genomics, 2009).
